From PubChem BioAssay come the findings set out here.

By inhibition is commonly meant the relative decrease from the control value, in per cent.

SMILES strings stand for the structures. Records with an inconclusive call do not appear. Activity calls are given as the source filed them. Unless noted, no stated cut-off is given here; in the data, active means response above about 15%; inactive means the rest.

Test [1] can be described thus: yeast TOR pathway RPL19A-GFP modulators, primary screen, cell-based, S. cerevisiae, multiplex flow cytometry (AID 1862; in the data active means percent of DMSO control GFP below about 86%;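 further: lower values mimic rapamycin by blocking the RPL19A rise seen in DMSO cells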). The settings on record: S. cerevisiae RPL19A-GFP strain, flow cytometry fluorescence, 3 h; at 10 µM; stronger effect = lower value.
Test [2] can be described thus: modulators of MEP2-GFP levels in yeast, primary screen, S. cerevisiae, multiplex flow cytometry (AID 1867;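 active means GFP response, as percent of the DMSO control, above the screen-wide mean plus 3 SD, about 139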;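 further: median GFP channel fluorescence of barcode-gated MEP2-GFP cells measured by flow cytometry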). The conditions noted are these: S. cerevisiae MEP2-GFP strain, 3 h, at 10 µM, stronger effect = higher value, 100% means same as DMSO wells. A general note: A flow cytometer gives signals particle by particle.
The nature of test [3]: modulators of CIT2-GFP expression in yeast, primary screen, S. cerevisiae, GFP fusion, multiplex flow cytometry (AID 1870;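 active means percent response above a set limit, the screen-wide mean plus 3 SD, cut at about 130% in these data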;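 further: barcoded CIT2-GFP strain pooled with four other GFP strains with rapamycin as positive control; median GFP fluorescence per well over plate mean of DMSO wells so 100% = DMSO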). The settings on record: 3 h, at 10 µM, stronger effect = higher value.
Test [4] in a line: modulators of LAP4-GFP expression in yeast, primary screen, S. cerevisiae, multiplex flow cytometry (AID 1873;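 active means GFP signal, as percent of the solvent control, above the screen mean plus 3 SD, about 149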). The conditions noted are these: 3 h, at 10 µM, stronger effect = higher value.
Test [5] in a line: modulators of AGP1-GFP expression in yeast TOR pathway, primary screen, cell-based, multiplex flow cytometry, S. cerevisiae (AID 1887;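 active means GFP signal above the screen-wide mean plus 3 SD, that is over about 124.5% of the solvent control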;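 further: AGP1-GFP fusion strain of S. cerevisiae within a five-strain barcoded multiplex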). The settings on record: 3 h, at 10 µM, stronger effect = higher value.
Test [6] is described as follows: inhibitors of CD8+ T cell-vesicle binding, pilot screen, LFA-1/ICAM-1 modulator project, MLPCN validation set, flow cytometry (AID 2523;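 active means response below a set limit, under 55% cells CD8-positive and vesicle-bound, and CD8 cells' 90th-percentile brightness under 279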;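 on vesicle binding response: mean PE anti-B7-1 fluorescence of CD8+ cells relative to row control; 100% = QL9-loaded vesicles with DMSO vehicle in the same plate row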). The settings on record: 2C mouse CD8+ T cells, at 7 µM, stronger effect = lower value; double positive events: measured here: CD8+/vesicle+ event percentage.
In test [7] the target is Integrin beta-1 (Homo sapiens) + Integrin alpha-4 (Homo sapiens) (UniProt P13612+P05556). In words: inhibition of HUTS-21 binding to VLA-4, pilot screen, VLA-4 allosteric modulator project, U937 cells, HUTS-21 mAb, flow cytometry, validation set (AID 2674;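 active means inhibition above 50%, about 3 SD of the validation set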;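 further: antibody binding induced by the VLA-4 ligand LDV present at three times its Kd; 0% = LDV ligand with antibody and no compound and 100% = antibody without LDV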). The conditions noted are these: HUTS-21 LIBS mAb binding, at 6.7 µM, stronger effect = higher value, binding induced by LDV ligand.
Integrin beta-1 (Homo sapiens) + Integrin alpha-4 (Homo sapiens), sequence (P05556 whole entry, looked up): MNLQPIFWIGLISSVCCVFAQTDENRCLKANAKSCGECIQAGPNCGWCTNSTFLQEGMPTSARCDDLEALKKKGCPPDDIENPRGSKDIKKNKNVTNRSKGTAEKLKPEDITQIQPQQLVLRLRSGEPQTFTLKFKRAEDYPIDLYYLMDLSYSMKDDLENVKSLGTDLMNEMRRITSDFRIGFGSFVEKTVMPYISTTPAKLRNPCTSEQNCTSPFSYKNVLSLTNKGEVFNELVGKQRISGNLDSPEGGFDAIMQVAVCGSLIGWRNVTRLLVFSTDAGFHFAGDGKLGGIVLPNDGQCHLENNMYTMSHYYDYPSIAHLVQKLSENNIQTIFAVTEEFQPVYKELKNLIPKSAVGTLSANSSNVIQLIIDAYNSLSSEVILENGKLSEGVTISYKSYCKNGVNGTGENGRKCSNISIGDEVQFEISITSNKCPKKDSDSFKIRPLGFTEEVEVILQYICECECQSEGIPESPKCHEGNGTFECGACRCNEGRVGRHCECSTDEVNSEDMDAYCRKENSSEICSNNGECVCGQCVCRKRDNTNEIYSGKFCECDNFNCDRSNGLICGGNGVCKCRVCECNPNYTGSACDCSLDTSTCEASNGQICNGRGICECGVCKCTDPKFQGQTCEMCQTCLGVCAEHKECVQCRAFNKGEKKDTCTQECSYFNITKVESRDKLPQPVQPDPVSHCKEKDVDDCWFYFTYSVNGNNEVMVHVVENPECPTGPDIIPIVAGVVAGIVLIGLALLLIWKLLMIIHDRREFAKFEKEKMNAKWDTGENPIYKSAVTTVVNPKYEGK
Integrin beta-1 (Homo sapiens) + Integrin alpha-4 (Homo sapiens), sequence (P13612 whole entry, looked up): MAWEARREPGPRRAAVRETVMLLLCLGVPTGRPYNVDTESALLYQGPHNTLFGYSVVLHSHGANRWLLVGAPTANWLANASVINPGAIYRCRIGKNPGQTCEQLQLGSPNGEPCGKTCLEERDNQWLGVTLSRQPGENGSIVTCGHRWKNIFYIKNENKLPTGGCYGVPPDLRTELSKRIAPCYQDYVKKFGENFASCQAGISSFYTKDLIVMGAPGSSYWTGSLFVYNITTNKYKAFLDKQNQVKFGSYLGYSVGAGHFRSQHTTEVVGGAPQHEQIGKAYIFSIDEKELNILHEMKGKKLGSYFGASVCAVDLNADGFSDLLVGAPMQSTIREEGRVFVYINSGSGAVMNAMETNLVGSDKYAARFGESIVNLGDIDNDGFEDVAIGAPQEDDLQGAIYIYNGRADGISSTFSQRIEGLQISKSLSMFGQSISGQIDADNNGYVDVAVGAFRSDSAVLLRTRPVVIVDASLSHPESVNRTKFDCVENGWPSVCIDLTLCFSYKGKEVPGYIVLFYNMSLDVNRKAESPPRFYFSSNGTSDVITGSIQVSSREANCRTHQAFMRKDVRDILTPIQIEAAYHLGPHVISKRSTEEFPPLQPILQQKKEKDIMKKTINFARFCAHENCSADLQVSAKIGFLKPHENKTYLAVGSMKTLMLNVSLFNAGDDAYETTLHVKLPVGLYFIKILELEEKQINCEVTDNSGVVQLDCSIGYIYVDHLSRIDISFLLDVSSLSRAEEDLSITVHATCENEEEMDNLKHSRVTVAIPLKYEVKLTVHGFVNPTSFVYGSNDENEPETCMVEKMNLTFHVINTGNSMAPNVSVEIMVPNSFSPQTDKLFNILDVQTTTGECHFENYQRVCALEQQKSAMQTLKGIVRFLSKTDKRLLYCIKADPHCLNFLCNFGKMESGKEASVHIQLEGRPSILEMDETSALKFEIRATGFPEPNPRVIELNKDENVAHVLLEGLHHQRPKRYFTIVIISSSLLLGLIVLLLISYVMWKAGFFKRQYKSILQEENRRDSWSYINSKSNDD

Test [8] is described as follows: superoxide lowering in aged yeast cells, pilot screen, validation compound set (AID 2706;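 active means superoxide response below 65% of plate, a cut near 3 SD across the whole screen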;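 further: yeast exposed to compound for one week at 30 degrees C before staining; 100% = mean of all compound wells on the same plate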). The settings on record: S. cerevisiae aging, superoxide DHE fluorescence; at 10 µM; stronger effect = lower value.
Test [9] has as its target Beta-adrenergic receptor kinase 1 (Homo sapiens) (UniProt P25098). The test can be described thus: GRK2 binders displacing RNA aptamer, biochemical, validation, human GRK2, bead flow cytometry (AID 488806;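 active means aptamer binding inhibition above 30%, about 3 SD of noise from non-fluorescent compounds; inactive means inhibition at or below 30%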). The settings on record: bead-bound GRK2, FAM-aptamer displacement, at 10 µM, stronger effect = higher value.
For test [10], the target named is Beta-2 adrenergic receptor (Homo sapiens) (UniProt P07550). In words: beta2AR agonists driving receptor internalization, pilot screen, cell-based, FAP fluorogen, flow cytometry, validation set (AID 504459;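 active means percent response above 42, roughly 3 SD of non-fluorescent test compounds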;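 further: agonist-driven loss of surface beta2AR via internalization measured by FAP dye flow cytometry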). The settings on record: Am2.2-beta2AR cells, FAP surface receptor flow cytometry; at 10 µM; stronger effect = higher value.
Beta-2 adrenergic receptor (Homo sapiens), sequence (P07550 whole entry, looked up): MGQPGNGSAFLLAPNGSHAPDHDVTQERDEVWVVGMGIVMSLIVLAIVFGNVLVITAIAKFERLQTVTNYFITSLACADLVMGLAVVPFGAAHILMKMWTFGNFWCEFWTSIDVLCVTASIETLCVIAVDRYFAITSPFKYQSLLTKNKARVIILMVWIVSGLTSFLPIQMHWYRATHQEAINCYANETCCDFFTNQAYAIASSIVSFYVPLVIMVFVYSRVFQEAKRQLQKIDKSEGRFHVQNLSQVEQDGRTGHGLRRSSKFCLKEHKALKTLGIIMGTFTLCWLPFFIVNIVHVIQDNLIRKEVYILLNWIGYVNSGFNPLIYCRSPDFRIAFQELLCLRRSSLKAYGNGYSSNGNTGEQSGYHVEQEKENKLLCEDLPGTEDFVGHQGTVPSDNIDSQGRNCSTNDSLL
The target of test [11] is AP-2 complex subunit beta (Homo sapiens) (UniProt P63010). The test can be described thus: inhibitors of arrestin peptide binding to AP2, pilot screen, biochemical, validation set, GST-AP2 beads, flow cytometry (AID 504541;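 active means inhibition above 54%, about 3 SD of non-fluorescent compounds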;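 further: AP2 carries R879A mutation and is captured from E. coli lysate; bead-bound FITC arrestin peptide fluorescence measuring arrestin peptide binding to AP2; 0% = DMSO wells and 100% = excess unlabeled arrestin peptide control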). The conditions noted are these: FITC arrestin peptide, at 10 µM, stronger effect = higher value, AP2 beta2 appendage fragment, R879A mutant.
AP-2 complex subunit beta (Homo sapiens), sequence (P63010 whole entry, looked up, the tested form may be a part, one chain of several): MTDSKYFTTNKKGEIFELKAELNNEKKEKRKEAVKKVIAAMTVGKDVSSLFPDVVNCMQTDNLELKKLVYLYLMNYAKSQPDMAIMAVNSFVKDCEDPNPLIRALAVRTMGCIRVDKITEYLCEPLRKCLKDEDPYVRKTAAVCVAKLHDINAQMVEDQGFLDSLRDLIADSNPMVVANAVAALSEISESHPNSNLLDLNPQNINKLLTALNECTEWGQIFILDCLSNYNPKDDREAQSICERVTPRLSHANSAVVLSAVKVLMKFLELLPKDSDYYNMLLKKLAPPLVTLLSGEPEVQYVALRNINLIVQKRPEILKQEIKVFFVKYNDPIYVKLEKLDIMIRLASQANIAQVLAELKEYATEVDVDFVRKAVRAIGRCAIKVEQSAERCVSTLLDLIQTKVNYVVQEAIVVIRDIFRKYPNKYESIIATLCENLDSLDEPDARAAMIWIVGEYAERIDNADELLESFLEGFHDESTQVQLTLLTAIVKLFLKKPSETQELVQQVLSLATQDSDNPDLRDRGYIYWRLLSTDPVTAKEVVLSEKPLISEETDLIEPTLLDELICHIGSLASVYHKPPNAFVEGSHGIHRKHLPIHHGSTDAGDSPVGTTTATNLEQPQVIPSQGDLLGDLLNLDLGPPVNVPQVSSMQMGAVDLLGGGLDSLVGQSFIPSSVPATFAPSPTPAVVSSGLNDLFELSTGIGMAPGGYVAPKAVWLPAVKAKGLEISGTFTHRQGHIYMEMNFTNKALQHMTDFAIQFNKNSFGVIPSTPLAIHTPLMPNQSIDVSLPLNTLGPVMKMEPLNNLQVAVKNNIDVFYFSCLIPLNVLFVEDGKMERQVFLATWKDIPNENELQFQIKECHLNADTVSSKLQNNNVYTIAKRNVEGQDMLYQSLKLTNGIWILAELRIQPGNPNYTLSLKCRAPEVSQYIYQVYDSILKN
Test [12] can be described thus: yeast V-ATPase proton transport modulators, S. cerevisiae, pHLuorin, HTS validation (AID 504600).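 Further: plate controls were DMSO for no effect and reference compound for full effect.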 The conditions noted are these: S. cerevisiae pHLuorin cytosolic pH, at 10 µM, stronger effect = higher value.
The subject of test [13] is anti-desmoglein-3 scFv antibody binding to human DSG3. The test can be described thus: inhibitors of anti-DSG3 scFv binding to DSG3, pilot screen, biochemical, validation compound set, bead-based, flow cytometry (AID 588368;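 active means binding below the plate cutoff, the plate median minus 3 SD, with a reading above zero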;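 further: signal is the median channel fluorescence of bead-bound GFP antibody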). The conditions noted are these: Protein G beads, DSG3-Fc, scFv-GFP binding, at 10 µM, stronger effect = lower value.
Test [14] is described as follows: inhibitors of fungal efflux pumps CDR1, CDR2, MDR1, pilot screen, validation compound set, multiplex, phenotypic (AID 588506;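 active means efflux inhibition above 0.42, the validation set average plus 4 SD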;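 further: Nile Red retained in cells so higher fluorescence means more efflux inhibition; 0 = negative control wells and 1 = enniatin B 25 µM full block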). The conditions noted are these: S. cerevisiae pump-expressing triplex, Nile Red efflux flow cytometry; at 10 µM; stronger effect = higher value; the pumps come from Candida albicans.
Test [15] addresses ATP-binding cassette sub-family B member 6 (Homo sapiens) (UniProt Q9NP58). The test can be described thus: ABCB6 transporter inhibitors, pilot screen, K562-ABCB6 cells, flow cytometry, validation set (AID 588550;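 active means inhibition above the screen-wide mean plus 3 SD, about 51%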;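 further: 0% = DMSO wells and 100% = benzethonium chloride 70 µM positive control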). The settings on record: K562-ABCB6 porphyrin accumulation, 1 h, at 10 µM, stronger effect = higher value.
Test [16] is described as follows: promoters of myeloid differentiation in arrested cells, primary screen, cell-based, GFP/MAC1 double positive, flow cytometry, validation set (AID 588685;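 active means differentiation response of at least 50%, scaled between solvent and reference control, from cells with both markers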;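 further: compound exposure lasts four days before antibody staining and flow analysis; 0% = DMSO wells and 100% = 5 µM fulvestrant positive control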). The settings on record: ER-HoxA9 marrow cells, stronger effect = higher value, normalized: vehicle 0, fulvestrant 100.

Beta-adrenergic receptor kinase 1 (Homo sapiens), sequence (P25098 whole entry, looked up): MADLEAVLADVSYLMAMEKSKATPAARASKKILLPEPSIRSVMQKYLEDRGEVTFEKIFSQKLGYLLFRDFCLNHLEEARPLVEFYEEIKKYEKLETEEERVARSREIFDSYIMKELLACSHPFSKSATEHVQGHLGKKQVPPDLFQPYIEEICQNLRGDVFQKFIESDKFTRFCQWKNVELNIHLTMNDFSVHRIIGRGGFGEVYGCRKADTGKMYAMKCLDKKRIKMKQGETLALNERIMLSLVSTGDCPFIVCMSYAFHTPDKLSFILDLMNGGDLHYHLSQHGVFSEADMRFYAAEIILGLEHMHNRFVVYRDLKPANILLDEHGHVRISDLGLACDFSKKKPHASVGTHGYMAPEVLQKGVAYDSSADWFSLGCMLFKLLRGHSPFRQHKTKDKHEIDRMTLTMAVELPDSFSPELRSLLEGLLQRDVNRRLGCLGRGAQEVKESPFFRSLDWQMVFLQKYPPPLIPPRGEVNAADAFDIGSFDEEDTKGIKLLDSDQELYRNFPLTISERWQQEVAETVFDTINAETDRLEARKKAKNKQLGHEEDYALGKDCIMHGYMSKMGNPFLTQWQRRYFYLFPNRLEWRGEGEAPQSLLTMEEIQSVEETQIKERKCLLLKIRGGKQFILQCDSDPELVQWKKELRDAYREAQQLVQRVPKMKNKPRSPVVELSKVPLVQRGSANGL
ATP-binding cassette sub-family B member 6 (Homo sapiens), sequence (Q9NP58 whole entry, looked up): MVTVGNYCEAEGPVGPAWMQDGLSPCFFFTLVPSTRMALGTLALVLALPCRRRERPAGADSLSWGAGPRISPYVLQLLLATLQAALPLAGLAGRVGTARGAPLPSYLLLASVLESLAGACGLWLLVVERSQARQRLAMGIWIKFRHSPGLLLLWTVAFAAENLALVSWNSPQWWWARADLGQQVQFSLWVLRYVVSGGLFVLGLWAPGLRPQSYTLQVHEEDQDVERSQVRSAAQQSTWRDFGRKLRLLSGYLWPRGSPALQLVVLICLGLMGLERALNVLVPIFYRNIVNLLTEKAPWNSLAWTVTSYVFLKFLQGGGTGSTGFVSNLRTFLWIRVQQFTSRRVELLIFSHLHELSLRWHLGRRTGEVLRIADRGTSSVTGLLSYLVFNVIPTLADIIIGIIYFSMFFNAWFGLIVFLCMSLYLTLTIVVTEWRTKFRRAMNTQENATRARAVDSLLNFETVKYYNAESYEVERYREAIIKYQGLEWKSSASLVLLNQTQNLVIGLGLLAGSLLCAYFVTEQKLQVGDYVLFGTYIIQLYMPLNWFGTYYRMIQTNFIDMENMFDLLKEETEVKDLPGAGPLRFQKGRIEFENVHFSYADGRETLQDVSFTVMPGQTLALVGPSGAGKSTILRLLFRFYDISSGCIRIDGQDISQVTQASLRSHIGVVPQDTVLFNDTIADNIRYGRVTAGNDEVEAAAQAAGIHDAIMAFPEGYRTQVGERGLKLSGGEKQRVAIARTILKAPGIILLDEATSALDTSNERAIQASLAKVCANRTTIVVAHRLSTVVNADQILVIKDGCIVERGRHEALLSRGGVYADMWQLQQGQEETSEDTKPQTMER

Turning to `NC(=O)N1c2ccccc2CC(=O)c2ccccc21`, the percent of DMSO control GFP in test [1] was 103% (inactive). The GFP response vs DMSO in test [2] was 102% (inactive); in test [4], 92.6% (inactive). For the same molecule, the percent response of DMSO control in [3] is 102% (inactive). In addition, the GFP response, % of DMSO in test [5] is 102% (inactive). This molecule also showed a double positive events in test [6] of 64.1%. In test [6], the vesicle binding response was 200% (inactive). For the same molecule, the inhibition in test [7] is 6.95% (inactive); in [11], -3.95% (inactive); in test [15], 2% (inactive). In [8], the superoxide response (% of plate) is 106% (inactive). In addition, the aptamer binding inhibition in [9] is 2% (inactive). Also, the response in test [10] is 0.79% (inactive); in [12] it was -2.65% (inactive). The binding (% of control) in test [13] is 97.3% (inactive). Further, the efflux inhibition (fraction of control) in test [14] was -0.14 (inactive). In addition, the differentiation response in test [16] was -6.03% (inactive).

For `Cc1nc2ccccc2n1CC(=O)NC1CCCC1`, in test [1], the percent of DMSO control GFP was 101% (inactive). Moreover, the GFP response vs DMSO in [2] is 95.6% (inactive); in [4], 92.6% (inactive). Also, the percent response of DMSO control in test [3] is 109% (inactive). The GFP response, % of DMSO in test [5] is 105% (inactive). Moreover, in [6], the double positive events was 60.6%. In [6], the vesicle binding response was 118% (inactive). The values for the inhibition in test [7], in test [11] and in test [15] were -2.43% (inactive), -5.83% (inactive) and -2% (inactive), respectively. Moreover, the superoxide response (% of plate) in test [8] was 84.9% (inactive). For the same molecule, in test [9], the aptamer binding inhibition is -2% (inactive). Besides, the figures for the response in test [10] and in test [12] were 7.07% (inactive) and 0.83% (inactive), respectively. For the same molecule, the binding (% of control) in test [13] is 105% (inactive). Further, in [14], the efflux inhibition (fraction of control) was 0.115 (inactive). Further, the differentiation response in test [16] was -8.96% (inactive).

Take `Cc1ncc(CN2CCC(CO)(CCc3ccccc3)CC2)s1`: the percent of DMSO control GFP in [1] was 101% (inactive). Moreover, the results for the GFP response vs DMSO in test [2] and in test [4] were 111% (inactive) and 102% (inactive), respectively. Also, the percent response of DMSO control in [3] was 104% (inactive). In test [5], the GFP response, % of DMSO is 110% (inactive). The same molecule displayed a double positive events in test [6] of 62.3%. Further, in test [6], the vesicle binding response is 98.1% (inactive). For the same molecule, the inhibition in [7] was 6.95% (inactive); in test [11], -1.19% (inactive); in test [15] it was 6% (inactive). In addition, the superoxide response (% of plate) in test [8] is 97.2% (inactive). Besides, in test [9], the aptamer binding inhibition is 2% (inactive). Moreover, the response in test [10] is -0.43% (inactive); in test [12] it was 0.58% (inactive). In test [13], the binding (% of control) is 107% (inactive). Also, the efflux inhibition (fraction of control) in [14] is -0.07 (inactive). Further, the differentiation response in [16] was -1.65% (inactive).

As for `CCOC(=O)N1CCc2[nH]c3ccc(C)cc3c2C1`, in [1], the percent of DMSO control GFP is 95.5% (inactive). Further, the figures for the GFP response vs DMSO in [2] and in [4] were 102% (inactive) and 140% (inactive), respectively. Further, the percent response of DMSO control in test [3] is 103% (inactive). The GFP response, % of DMSO in [5] is 103% (inactive). This molecule also gave a double positive events in test [6] of 64.6%. Further, in [6], the vesicle binding response is 175% (inactive). Further, the inhibition in test [7] is -3.67% (inactive); in [11] it was 4.56% (inactive); in test [15], -9% (inactive). The superoxide response (% of plate) in test [8] was 110% (inactive). Besides, the aptamer binding inhibition in test [9] is -1% (inactive). The response in test [10] was -9.79% (inactive); in [12], 14.9% (inactive). For the same molecule, the binding (% of control) in test [13] was 105% (inactive). Also, the efflux inhibition (fraction of control) in [14] is 0.25 (inactive). Also, the differentiation response in [16] is -4% (inactive).
